Test in all cases: NCI-60 one-dose screen, 48 h (100 = growth as untreated, 0 = no growth, -100 = all killed)
Holding throughout (conditions): 10 µM unless noted

Test [1] deals with NCI-H23 lung.
The test system of test [2] is NCI-H226 lung.
For test [3], the system named is NCI-H322M lung.
For test [4], the system named is NCI-H460 lung.
The subject of test [5] is HOP-92 NSCLC.
The test system of test [6] is NCI-H522 lung.
Test [7] relates to A549/ATCC NSCLC.
For test [8], the system named is 786-0 renal.
For test [9], the system named is COLO 205 colon.
For test [10], the system named is DU-145 prostate.
Test [11] has as its system K-562 leukemia.
In test [12] the test system is MALME-3M melanoma.
The subject of test [13] is MDA-MB-231 breast.
The test system of test [14] is RXF 393 renal.
The test system of test [15] is SF-268 CNS.
The test system of test [16] is SF-295 CNS.
In test [17] the test system is SF-539 CNS.
The subject of test [18] is UACC-257 melanoma.
In test [19] the test system is M14 melanoma.

This is part of a sample that, as a whole, favours compounds with a hit. Of some 83,000 tested, about 20% had one in any assay.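 Activity criterion: percent growth below 10, measured after cells in 96-well plates were exposed to a single compound concentration for 48 hours.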 Unmarked numbers belong to inactive results. Calls of active or inactive are those of the source.

As to `FC(F)(F)c1cccc(Nc2ccccc2)c1`, the growth in test [1] is 94.2%; in test [2], 97.6%; in [3], 109%; in test [4], 104%; in test [5], 101%; in [6] it was 98.6%. Also, the growth in test [7] is 97.3%; in test [8] it was 101%; in test [9] it was 105%; in [10], 110%; in [11], 95.5%; in test [12], 99.7%. For the same compound, the growth was 104% in test [13]; 109% in test [14]; 103% in [15]; 99.9% in test [16]; 95.5% in test [17]; 97.4% in test [18]. Besides, in test [19], the growth is 106%.
Consider `O=C(CNCCO)Nc1ccc2ncnc(Nc3ccc(OCc4cccc(F)c4)c(Cl)c3)c2c1`, for which the growth was 98.9% in test [1]; 93.8% in [2]; 33.4% in [3]; 88.7% in [4]; 55.8% in test [5]; 46.3% in test [6]. Moreover, the growth in test [7] is 71.6%; in test [8], 69.6%; in [10], 61.6%; in [11], 27.8%; in test [12] it was 98.2%; in test [13] it was 87.7%. Besides, the growth in test [15] was 78.1%; in test [16], 95%; in test [17], 87.8%; in test [18], 101%; in test [19] it was 93.4%.
For the compound `O=C(CSc1nc2sc3c(c2c(=O)n1Cc1ccccc1)CCCC3)N1CCN(c2ccccc2)CC1`, the growth in test [1] is 90.9%; in test [2], 94.6%; in test [3], 89.4%; in [4], 103%; in test [5] it was 103%; in test [6], 81.1%. Also, the growth in test [8] is 103%; in test [9] it was 112%; in test [10], 103%; in test [11] it was 99.4%; in [12], 109%; in test [13] it was 101%. Further, the growth in test [14] is 105%; in [15], 93.9%; in [16], 101%; in test [17] it was 103%; in [18], 85.7%.
As for `COc1ccc(-c2c[nH]c(C(=O)O)c2-c2cc(OC)c3c(c2OC)OCO3)cc1`, the growth is 98.9% in test [1]; 95.3% in test [2]; 95% in test [3]; 102% in [4]; 110% in test [5]; 97% in [6]. The growth in test [7] is 103%; in [8] it was 104%; in test [9] it was 102%; in test [10], 112%; in [11], 108%; in [12], 96.1%. In addition, the growth is 105% in [13]; 99.7% in [15]; 103% in test [16]; 97.4% in [17]; 98.7% in test [18]; 98.9% in test [19].
Regarding `CN(Cc1ccccc1)c1nc(Cl)c(C2CC(c3ccc(Cl)cc3)=Cc3[nH][nH]c(=O)c32)s1` (centres undefined), the growth in test [1] is 98.3%; in test [2], 97.1%; in [3], 110%; in [4] it was 92.7%; in test [5] it was 102%; in test [6], 89.7%. In addition, the growth in test [7] was 107%; in [8], 89.4%; in test [9] it was 124%; in test [10], 104%; in test [11], 42.5%; in test [12] it was 104%. Moreover, the growth is 113% in test [13]; 92.1% in test [15]; 90.2% in test [16]; 88.1% in test [17]; 102% in [18]; 107% in test [19].
As for `C=C(C)[C@@H]1CC[C@]2(C=O)CC[C@]3(C)[C@H](CC[C@@H]4[C@@]5(C)CCCNC(C)(C)[C@@H]5CC[C@]43C)[C@@H]12`, the growth in test [1] was 78.7%; in test [2], 91.7%; in [3], 91.5%; in [4], 16.7%; in test [6] it was 84.1%; in test [7] it was 62.2%. The growth in test [8] was 80.9%; in test [9], -78.8% (active); in test [10], 77.6%; in test [11] it was 0.984% (active); in test [12], 77.7%; in test [13], 91.2%. In addition, the growth in test [14] is 85.9%; in [15] it was 90.8%; in [16], 105%; in test [17], 90.1%; in test [18], 86.6%; in test [19], 81%.
Regarding `O=[N+]([O-])c1cccc(-c2nc(-c3ccc(Cl)cc3Cl)cn2-c2ccccc2)c1`, the growth was 20.8% in [1]; 18% in [2]; 157% in test [3]; -76.4% (active) in test [4]; 12.6% in test [5]; 12.8% in test [6]. The growth in test [7] is -32.9% (active); in test [8] it was -99.5% (active); in test [9], -36.5% (active); in test [10], -80.1% (active); in [11], 43.5%; in test [12], 128%. For the same compound, the growth in test [13] is -14.6% (active); in test [15], 0.437% (active); in [16], -74.3% (active); in [17], 23.6%; in test [18], -63.6% (active); in [19], -71.6% (active).
In the case of `O=C(CCN1CCCC1)Nc1ccc2c(NCc3ccc(F)cc3)c3ccccc3nc2c1`, the growth is -39.8% (active) in [1]; 4% (active) in test [2]; -4.47% (active) in test [3]; -63.4% (active) in test [4]; -8.01% (active) in [5]; -50.1% (active) in [6]. For the same compound, the growth in test [7] was -37.6% (active); in test [8] it was 6.33% (active); in test [9] it was -62.5% (active); in test [10] it was -38.4% (active); in test [11], 0.876% (active); in test [12], -90.4% (active). Moreover, the growth in [13] is -17.1% (active); in test [14], -15.8% (active); in test [15] it was -3.64% (active); in [16] it was 22.8%; in [17], 3.09% (active); in test [18] it was -3.51% (active). Besides, the growth in test [19] was -25% (active).

Source of the values: PubChem BioAssay (NCI).
